According to PubChem BioAssay AID589 (National Center for Advancing Translational Sciences (NCATS), 2007):
Values joined by “and” are separate entries in the source; they are usually repeats but may differ in a detail not shown here. Equal entries are not always repeated. Out of some 59,000 compounds screened, about 6,200 (11%) were called active. Not shown: some 9% with an inconclusive outcome. Rule as the data show it: active = max dye-equivalent concentration above about 10 nM; inconclusive = mostly about 1.1 nM to 9.6 nM; inactive = weaker than that. For the sample, actives were picked, then their nearest neighbours and some compounds at random.

experiment: qHTS Assay for Spectroscopic Profiling in 4-MU Spectral Region; conditions: compound autofluorescence, 340/450 nm, 4-MU equivalents; stronger effect = higher value
Outline: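 Compounds in 100 mM Tris, pH 8.0, sat 15 min at room temperature before fluorescence was read at 340 nm excitation/450 nm emission; a per-plate six-point 4-MU standard curve converted signals to dye-equivalent concentration at each compound concentration.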

Max dye-equivalent concentration, inactive:
Cc1cc(=O)oc(C)c1C(=O)NC1CC(C)(C)NC(C)(C)C1
COc1cccc2cc(C(=O)N(C)C)c(=O)oc12
O=C(CSc1nc(-c2ccco2)cc(C(F)(F)F)n1)N1CCc2ccccc2C1
CCCCN(C)C(=O)C1CCN(Cc2ccccn2)CC1
Cc1nn(C)c(C)c1S(=O)(=O)N1CCc2ccccc21
c1ccc(CSc2nnc(-c3ccco3)n2Cc2ccccc2)cc1
CCCCNc1nc2c(c(=O)[nH]c(=O)n2C)n1CCOc1ccccc1
CC(C)COC(=O)c1ccc(NC(=O)C2C3C=CC(C3)C2C(=O)O)cc1 (stereo not drawn)
COc1cc([C@H]2c3cc4c(cc3[C@@H](O[C@@H]3O[C@H]5CO[C@@H](C)O[C@]5(O)C[C@H]3O)[C@@H]3COC(=O)[C@H]23)OCO4)cc(OC)c1O
O=C(Nc1ccon1)c1sc2ccccc2c1Cl
CCn1c(COc2ccccc2)nnc1SCC(=O)Nc1ccc2c(c1)OCCO2
O=C(Nc1ccccc1F)C1C2C=CC3(O2)C1C(=O)N(c1cccnc1)C3C(=O)NC1CCCCC1 (stereo not drawn)
O=C(NCCc1ccco1)c1nn(Cc2ccccc2)c(=O)c2ccccc12
Cc1cc(Cl)c(S(=O)(=O)NCCC(=O)O)cc1OCC(N)=O
CC(=O)Nc1nonc1-c1nc2ccccc2n1Cc1ccccn1
O=S(=O)(O)c1nc2ccccc2n1Cc1ccc(Cl)cc1
C=CCNc1nc(C)nc(OC)n1
CC1Cc2ccccc2N1C(=O)Cn1cnc2ccccc2c1=O (stereo not drawn)
Cc1nc(SCC(=O)Nc2cc(C)on2)c2c(C)c(C)sc2n1
Cc1ccc(S(=O)(=O)c2nc(NCCCn3ccnc3)sc2Cl)cc1
Cc1cc(-n2nc(C)cc2C)n2ncc(-c3ccccc3)c2n1
O=C1N=C(N2CCOCC2)CS1
COC(=O)c1cc(C(=O)OC)cc(N2C(=O)CC(N3CCN(c4ccccc4)CC3)C2=O)c1 (stereo not drawn)
CC(C)CC(=O)N=C1SC2CS(=O)(=O)CC2N1CCc1ccccc1 (stereo not drawn)
CCOC(=O)CSc1nnc(NC(=O)c2cccc(S(=O)(=O)N3CCCC3)c2)s1
O=C1c2ccccc2C(=O)N1c1ccccc1S(=O)C(F)(F)F (stereo not drawn)
O=C(OCc1cc2ccccc2[nH]c1=O)c1cccnc1
Cc1cc(C(=O)CC#N)c(C)n1CC(F)(F)F
Cc1cc(C)c2c(c1)c(C)cc1nnc(SCC(=O)NCc3ccco3)n12
CC(C)(C)n1nnnc1C(c1ccc2ncccc2c1)N1CCSCC1 (stereo not drawn)
CCOc1ccc2c(c1)cc(CN(C(=O)CC)C1CCCCC1)c1nnnn12
CCC(=O)Nc1nc2ccccc2n1Cc1ccccc1C
CC1=NCCN1S(=O)(=O)c1ccc(Br)c(C)c1
CCOC(=O)c1cc(NC(=O)SCC(=O)O)c(C)nc1C
CSCC[C@H](NC(=O)NCc1cccs1)C(=O)O
O=C(c1ccco1)N1CCN(C(=O)C2CC(c3ccc(Cl)c(Cl)c3)=NO2)CC1 (stereo not drawn)
CCOC(=O)NCc1ccc2c(c1)OCO2
O=C(COc1ccccc1F)NC1CC1
COc1cc(C2C(C(=O)c3ccc(C)o3)=C(O)C(=O)N2Cc2cccnc2)ccc1O (stereo not drawn)
O=c1[nH]nc(Cc2ccccn2)c2ccccc12
O=C(CSc1nc2ccccc2o1)N1CCN(c2ccccc2)CC1
COCCNC(=O)c1ccccc1-c1nc(-c2ccccc2Cl)no1
CC(C)c1nnc(NC(=O)C2CCCN2S(=O)(=O)c2ccc(Cl)cc2)s1 (stereo not drawn)
Cc1ccc(-c2nc(COC(=O)c3c(C)noc3C)cs2)cc1
Cc1ccsc1C(=O)OCC(=O)c1cc2ccccc2o1
COCCNc1ncnc2ccc(-c3cccnc3)cc12
O=C(COc1ccccc1)N1CCc2ccccc2C1
CCCC(=O)Nc1ccc(C(=O)NCCCn2ccnc2)cc1
CNc1ncnc2ccc(-c3cccc(NS(C)(=O)=O)c3)cc12
COc1cccc(N2C(=O)CC(N3CCN(S(=O)(=O)c4ccccc4)CC3)C2=O)c1 (stereo not drawn)
CC1(C)Cc2c(sc3nc4n(c(=N)c23)CCCCC4)CO1
C=C(C)c1cccc(C(C)(C)NC(=O)N2CCN(c3ncccn3)CC2)c1
O=C(c1cc(C(F)(F)F)cc(C(F)(F)F)c1)N1CCC2(CC1)CN(c1ccncc1)C2
CCOCCCNC(=O)c1c[nH]c2cc(C)ccc2c1=O
O=C(Nc1cccnc1)c1ccc2c(c1)OCO2
Cc1ccccc1S(=O)(=O)Cc1ccc(C(=O)NCCN2CCCCC2C)o1 (stereo not drawn)
O=C(NCc1ccccn1)Nc1ccc(F)cc1
O=C(c1cccc(F)c1)N1CCC2(CCCN(Cc3ccncc3)C2)CC1
COc1ccc(-n2c(=O)c(-c3cn(C)c4ccccc34)nc3cnc(OC)nc32)cc1
CCCCOC(=O)NCN1C(=O)C2C3C=CC(C3)C2C1=O (stereo not drawn)
CC(C)NC(=O)N1CC[C@@]2(CCCN(C(=O)c3cccc(F)c3)C2)C1
CCCC[C@H]1C(=O)N(c2ccccc2)N(c2ccc(O)cc2)C1=O
CCC1=C/C(=C\c2ccc3c(c2)OCO3)C(=O)S1
CCOc1ccccc1C(=O)NCc1ccco1
Cn1cccc1C(=O)Nc1nccs1
Cc1ccc(OCCCC(=O)N2CCOCC2)c(C)c1
CCC(=O)c1ccc(OCC(O)CN2CC(C)OC(C)C2)cc1 (stereo not drawn)
CCCCC(CCC(=O)Nc1ccc(C(=O)OCC)cc1)C(=O)O (stereo not drawn)
CN(C)C(=O)c1ccc(-c2cncnc2NC2CCNCC2)cc1
CC(=O)OCC(=O)[C@@]1(O)CC[C@@H]2[C@H]3CCC4=CC(=O)C=C[C@]4(C)[C@]3(F)[C@@H](O)C[C@@]21C
CCOC(=O)c1ccc(N2C(=O)CC(N3CC(C)OC(C)C3)C2=O)cc1 (stereo not drawn)
CC(=O)c1sc2nc(SCC(=O)N3CCCCC3)[nH]c(=O)c2c1C
C=CCNC(=O)c1ccc(C)c(Br)c1
Cc1ccc(S(=O)(=O)Cn2nnnc2CN2CCN(Cc3ccc4c(c3)OCO4)CC2)cc1
Cc1ccsc1CNn1cnnc1SCc1ccccc1F
CCc1nc(N2CCN(c3nc(C)cc(C)n3)CC2)c2oc3ccccc3c2n1
Cn1c(=O)n(C)c(=O)n(CC(=O)N2CCCCC2)c1=O
CCN(Cc1ccncc1)C(=O)[C@@H](CO)c1ccccc1
CSc1ccc(S(=O)(=O)NCc2ccc(Cl)cc2)cc1
COc1ccc(Cc2nnc(NS(=O)(=O)Cc3ccccc3)s2)cc1
Cc1ccc(N2CCN(S(=O)(=O)N(C)C)CC2)cc1Cl
O=c1c(CCc2ccccc2)nc2cncnc2n1C1CC1
COC(=O)N1CCC2(CCCN(Cc3ccccc3OC)C2)CC1

Max dye-equivalent concentration, active:
O=C1CC2(CCCCC2)Oc2ccc(OCC(=O)N3CCOCC3)cc21 1.2e-06 M
COc1ccccc1Nc1ncnc2c1oc1ccccc12 7.3e-08 M
NC(=O)CSC1=Nc2ccccc2C2=NC(CCC(=O)NCc3ccc(F)cc3)C(=O)N12 (stereo not drawn) 4.6e-07 M
c1ccc(-c2cn3cccnc3n2)cc1 5.1e-06 M
CC[C@]1(O)C[C@@H]2CN(CCc3c([nH]c4ccccc34)[C@@](C(=O)OC)(c3cc4c(cc3OC)N(C)[C@H]3[C@@](O)(C(=O)OC)[C@H](OC(C)=O)[C@]5(CC)C=CCN6CC[C@]43[C@@H]65)C2)C1 4.7e-08 M
CCOC(=O)CCc1c(C)c2ccc(OCc3nn[nH]n3)c(C)c2oc1=O 2.4e-08 M
CCc1nc2ccccc2n(CCOCCOCCn2c(=O)c(CC)nc3ccccc32)c1=O 3.4e-08 M
C=CCn1c2ccccc2c2nnc(SC(CC)C(=O)Nc3nc(C)c(C(=O)OCC)s3)nc21 (stereo not drawn) 4.6e-08 M
COc1cc(C2C(C#N)=C(C)NC3=C2C(=O)CC(C)(C)C3)ccc1O (stereo not drawn) 1.3e-08 M
COc1c(F)c(F)c(-c2csc(N)n2)c(F)c1F 1.5e-08 M
COc1c(C)c2c(c(O)c1C/C=C(\C)CCC(=O)O)C(=O)OC2 7e-08 M and 1.5e-08 M
N#CC1=C(N)C(C#N)(C#N)[C@H](c2ccsc2)[C@H]2COCC=C12 1.3e-08 M
CC(=O)Nc1ccc(-c2cn3cccnc3n2)cc1 6.1e-06 M
CCOC(=O)N1CCN(C(=O)c2ccc3nc4cc(Cl)ccc4c(=O)n3c2)CC1 1.3e-06 M
COCCCn1c(CCC(=O)O)ccc1-c1ccc(F)cc1 1.6e-06 M
CCOC(=O)N1CCN(CC(=O)c2ccc3c(c2)CCN3)CC1 1.2e-08 M
O=C(CC1N=C2c3ccccc3N=C(SCc3ccccc3Cl)N2C1=O)NCc1ccco1 (stereo not drawn) 1.8e-08 M
COc1ccc(OC)c(S(=O)(=O)Nc2ccccc2F)c1 6.6e-08 M
CC(NC(=O)CSc1nc2c(cc1C#N)CN(C)CC2)c1ccccc1 (stereo not drawn) 2.2e-08 M
CCOC(=O)CCc1c(C)c(C#N)c2[nH]c3ccccc3n2c1=O 5.3e-06 M
